# Sm TGR block – S. mansoni TGR enzyme inhibition; Potency, µM (top dose mostly 114 µM), for the others: top-dose activity change, negative = inhibition, actives largely listed as inhibitors; AID 485364; 360,000 tested, 3% active; Q962Y6; purified TGR, DTNB reduction, TNB absorbance 405 nm; note: % is set by controls: 0 for no effect and ±100 for the full control effect; nearly all actives have a fitted effect of over 60% in size
#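 First, TGR (20 nM dispensed) and NADPH were mixed with compound. Second, a 15 min room-temperature incubation followed. Third, further NADPH and then DTNB were added to start the reaction. Finally, TNB absorbance was monitored kinetically.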
# Pf growth 48h – P. falciparum growth inhibition at 48 hours (one generation) | Potency, µM (doses to about 28.7 µM), for inactives: at the highest dose activity change, negative = inhibition, most hits filed as inhibitors | 310,000 tested, 5.9% active | P. falciparum luciferase growth in erythrocytes, 48 h | AID 504832; note: % is set by controls: 0 for no effect and ±100 for the full control effect
#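 Luciferase-expressing P. falciparum in infected erythrocytes (2% hematocrit, 0.1% parasitemia final) in RPMI 1640/0.5% Albumax were exposed to compound for 48 hours at 37 C, 5% CO2; growth read as luminescence.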
# SARS PLpro yeast – blocks SARS-CoV papain-like protease in a yeast assay. S. cerevisiae expressing SARS-CoV PLpro, growth rescue. Potency, µM (highest dose often 32.9 µM), inactives show top-dose activity, positive = growth rescue, usual class: activators. 330,000 tested, 0.19% active. AID 485353; calls by dose curve; note: 0% is about no effect; nearly all actives have a fitted effect of over 55% in size
# Pf growth 96h – P. falciparum growth inhibition at 96 hours; 320,000 tested, 6.9% active; Potency, µM (doses to about 28.7 µM), for inactives: top-dose activity change, negative = inhibition, actives largely listed as inhibitors; AID 504834; P. falciparum luciferase reporter growth, 96 h; note: % is set by controls: 0 for no effect and ±100 for the full control effect
#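 96 h incubation, 37 C, 5% CO2, of luciferase-reporter P. falciparum-infected RBCs (2% hematocrit, 0.05% parasitemia final) with test compounds; endpoint luminescence.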
# * hit, by the source's call; ? = inconclusive; / = no result given; [ ] = dose if it differs, or a comment. Compounds with a hit are over-represented: about 12% of the library has one in this group of screens. Unless noted, calls come from the whole dose curve; as a rule, active = well fitted curve in the direction sought with a large enough effect; inconclusive = small, poorly fitted or top-dose-only effect, or another doubt; inactive = no such curve, though single readings can be large; an effect the other way counts as inactive or inconclusive. Potency is the fitted concentration of half-maximal effect.
SMILES,Sm TGR block,Pf growth 48h,SARS PLpro yeast,Pf growth 96h
CCc1ccc(NC(=O)CCn2cnc3ccccc3c2=O)cc1,-3%,/,/,/
Cc1ccc(NC(=O)CN2C(=O)COc3ccc(S(=O)(=O)N4CCCCC4)cc32)cc1N(C)C,-8%,/,/,/
Cn1c(=O)c(C(=O)CSc2ccccc2)c(N)n(Cc2ccccc2)c1=O,4%,?,3%,18%
COC1=C(Nc2ccccc2OC)C(=O)c2ccccc2C1=O,?,2.3µM*,-3%,2.3µM*
CC(C)Nc1ccc(-c2nc(-c3ccco3)no2)cc1[N+](=O)[O-],2%,/,/,/
COc1ccccc1NC(=O)C1CCCN1C(=O)Nc1ccc(F)cc1 (centres undefined),3%,-6%,-2%,-19%
O=C(C[n+]1ccn(-c2ccccc2)c1)c1ccc([N+](=O)[O-])cc1,-2%,?,-5%,16%
CC(=O)c1ccc(N2CCN(C(=S)Nc3cc(C)ccc3C)CC2)cc1,-2%,10µM*,16%,?
COc1ccc(C(=O)c2ccsc2N)cc1,13µM*,87%,-3%,127%
CC(C)N=C(N)/N=C(\N)Nc1ccc(Cl)cc1,/,2.9µM*,/,0.36µM*
NC1CCCCC1N=Cc1c(O)n(CCc2ccc(F)cc2)c(=O)[nH]c1=O (centres undefined),-1%,?,17%,4.7µM*
O=C(Nc1ccccc1Cl)C1CCCN(c2ncnc3c2nc2n3CCCCC2)C1 (centres undefined),5%,?,0%,6.6µM*
N#CC1=C(N)NC(SCC(=O)Nc2ccccc2)=C(C#N)C12CCCC2,4%,1.7µM*,-1%,23%
C=CCn1c(CCC(=O)O)ccc1-c1ccccc1,45µM*,-12%,-3%,88%
Cc1c(C(=O)Nc2cccc(-c3nc4ccccc4s3)c2)oc2ccccc12,1%,/,/,/
NS(=O)(=O)c1ccc(CCNC(=O)C2CCCN2S(=O)(=O)c2cccc3nsnc23)cc1 (centres undefined),5%,-19%,-4%,?
O=c1[nH]c(=O)n(Cc2ccccc2)c(O)c1C=Nc1ccc(CN2CCOCC2)cc1,35µM*,5%,5%,-13%
NS(=O)(=O)c1ccc(N=Nc2ccc(=O)[nH]c2O)cc1,22µM*,?,2%,?
O=c1c2ccccc2c(C=NCCCN2CCOCC2)c(O)n1Cc1ccc2c(c1)OCO2,25%,?,2%,?
CC(C)N(Cc1ccccc1)C(=O)CCS(=O)(=O)c1cc2c(cc1Cl)NC(=O)CO2,1%,/,/,/
O=C(Nc1cccc(S(=O)(=O)NC2=NCCCCC2)c1)c1cc(-c2ccncc2)nc2ccccc12,4%,?,0%,12µM*
COc1cc([C@@H]2CC=C(C(=O)O)[C@H](c3ccc(Cl)cc3)N2S(=O)(=O)c2ccc(C)cc2)cc(OC)c1OC,-18%,9.3µM*,1%,9.3µM*
NNC(=S)Nc1ccc(Cl)cc1,-36%,-8%,3%,?
Cn1c(N)c(C(=O)CCl)c(=O)n(Cc2ccccc2)c1=O,11µM*,?,-9%,?
Cc1ccc(CSc2nnc(-n3c(=O)c(C#N)cc4c(=O)n5cc(C)ccc5nc43)s2)cc1,1%,/,/,/
SMILES,Sm TGR block,Pf growth 48h,SARS PLpro yeast,Pf growth 96h
COc1cc(OC)c2c(-c3ccccc3)cc(=O)oc2c1C(CC(=O)N1CCN(c2ccccc2)CC1)c1ccc(N(C)C)cc1 (centres undefined),-23%,?,0%,?
Cc1cc(C(=O)CSc2nnnn2C)c(C)n1-c1ccc2c(c1)OCCO2,35µM*,1%,-14%,/
CCC(=O)NC(NC(=S)Nc1ccc(S(N)(=O)=O)cc1)C(Cl)(Cl)Cl (centres undefined),-4%,-6%,-3%,2.1µM*
O=C(COC(=O)C1CCCC1)Nc1ncc(Cl)cc1Cl,-15%,10%,-7%,30%
COc1cc(C)c(NC(=O)C(=S)NCCc2ccccc2)cc1C,2%,1%,1%,2.3µM*
Nc1ncnc(Sc2ncccn2)c1[N+](=O)[O-],2.5µM*,?,-3%,20%
Cc1ccc(C(=O)NCc2ccc(F)cc2)cc1NC1=NC2CS(=O)(=O)CC2S1 (centres undefined),-1%,31%,5%,-21%
CC(=O)N1CCN(C(=O)c2cc(=O)c3ccccc3o2)CC1,-1%,12%,-2%,16%
CCS(=O)(=O)c1ccc(OC)c(N=Nc2ccc(O)c3ncccc23)c1,-15%,?,?,?
COc1ccc(C)cc1NC(=O)CSc1ccc(-c2ccccn2)nn1,-8%,?,-16%,9.3µM*
COc1cc(C)c(Cl)cc1S(=O)(=O)N1CCSC1,16%,-3%,-5%,12µM*
CC(=O)Nc1cc(NC(C)=O)cc(-c2nc3ccccc3[nH]2)c1,4%,-19%,-1%,10µM*
COc1ccc(C(=O)NN=C2CCCC2)cc1,-5%,-1%,-5%,9.3µM*
COc1ccccc1N1CCN(C(=O)c2sc3nc(C)nc(N4CCN(c5ccccn5)CC4)c3c2C)CC1,-35%,?,-11%,33%
COc1cc2c(cc1OC)C(c1cc(Br)ccc1F)N(C(=O)CCl)CC2 (centres undefined),0.79µM*,8.3µM*,-1%,?
Cc1ccc(-n2c(SCCC(C)C)nc3sc4c(c3c2=O)CC(C)(C)OC4)cc1,1%,/,/,/
COc1cc(C(=O)COC(=O)c2ccncc2)cc(OC)c1OC,/,/,3%,/
CCOc1ccc(C(=O)C(C)OC(=O)Cn2c(C)csc2=O)cc1 (centres undefined),2%,-3%,-1%,0%
Cc1cc(C(=O)CSc2nnc(-c3ccco3)o2)c(C)n1-c1ccc2c(c1)OCCO2,7%[11.4 µM],/,3%,12µM*
Cc1cccc(C)c1Nc1c(-c2ccc(Cl)s2)nc2ncccn12,-12%,/,/,/
COc1ccc(S(=O)(=O)N2CCN(CCc3ccccc3)CC2)cc1,0%,12%,-5%,?
Cn1cnc2c1c(=O)n(Cc1ccc(Cl)cc1Cl)c(=O)n2C,8%,-6%,-4%,9.3µM*
Cc1sc2c(c1C)c(=O)n(-c1ccc(Cl)cc1)c(=O)n2Cc1c(F)cccc1Cl,-1%,/,/,/
Cc1cn2c(=O)cc(COC(=O)c3ccc(NC(=O)c4ccccc4C)cc3)nc2s1,0%,/,/,/
CCOC(=O)c1ccc(-c2c(-c3ccccc3OC)oc3ccccc23)cc1F,-2%,?,-3%,3.3µM*
COc1cccc(/C=N/n2c(COc3ccccc3)n[nH]c2=S)c1,-1%,35%,3%,8%
CCC(=O)Oc1cc(C(C)(C)C)cc2cc(-c3nc(-c4ccc(OC)cc4OC)no3)c(=O)oc12,3%,/,/,/
Cc1oc2c(cc(NS(=O)(=O)c3ccc(F)cc3)c3ccccc32)c1C(=O)O,30%,3%,0%,7.4µM*
CC(C)OC(=O)c1cc(C(=O)c2cc(F)ccc2O)coc1=N,-2%,/,15%,?
